Experimental findings from PubChem BioAssay (NCATS) are described below.

Several values for one entry are separate records, joined by “and”; a condition that tells them apart may be missing. Equal values may be shown once. A number with no mark means an inactive call. Inconclusive results are not listed. Activity calls are given as the source filed them. Unless noted, calls come from the whole dose curve; as a rule, active = well fitted curve in either direction with a large enough effect (not every such curve was filed as active); inconclusive = small, poorly fitted or top-dose-only effect, or another doubt; inactive = flat fitted curve, though single readings scatter.

Test [1] can be described thus: AP1 Signaling Pathway (AID 357).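 Note: ME-180 reporter cells stimulated with EGF at its EC50 level; % is set by controls: 0 for no effect and ±100 for the full control effect.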 Conditions: ME-180 AP-1-bla reporter, EGF-induced, beta-lactamase ratio, 5 h. The gist of the method:
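AP-1-bla ME-180 cells, Opti-MEM + 0.5% dialyzed FBS, plated overnight 37 °C. Cpd titration + EC50 EGF, 5 h 37 °C. CCF4 2.5 h RT; ex 405, em 460/530 ratio → %activity, AC50.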

The target in test [2] is Cytochrome P450 1A2 (Homo sapiens) (UniProt P05177). Description: p450-cyp1a2 (AID 410; calls by dose curve; note: potency is the fitted concentration of half-maximal effect;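 for activity change, negative = inhibition: -100% = full effect of reference inhibitor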). Conditions: recombinant CYP1A2, luciferin-ME demethylation, luminescence; series mostly up to 57 µM. The essentials:
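O-Demethylation of luciferin 6' methyl ether by human CYP1A2 is monitored as luciferase luminescence. Substrate sits at Km (100uM); enzyme is 20nM. Values are scaled to 57 uM furafylline as maximal inhibition.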

Test [3] is described as follows: NFAT Signaling Pathway (AID 444).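 Note: carbachol stimulus at about its EC50 of 1 µM final; % is set by controls: 0 for no effect and ±100 for the full control effect.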 Conditions: Jurkat NFAT-bla M1, carbachol, beta-lactamase ratio, 5 h. The gist of the method:
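Jurkat cells with NFAT-driven β-lactamase reporter and co-expressed M1 receptor, stimulated with carbachol (final 1 uM, ~EC50), compound titration, 5 h at 37 °C. CCF4 loaded 1 h at RT; 460/530 nm ratio gave %activity and AC50.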

The nature of test [4]: Stat Signaling Pathway (AID 446).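 Note: ME-180 cervical cancer cells given 40 pM IL-6 alongside compound; SIE-controlled beta-lactamase reporter measured as 460/530 nm FRET emission ratio; % is set by controls: 0 for no effect and ±100 for the full control effect.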 Conditions: ME-180 (cervical carcinoma) SIE beta-lactamase reporter, IL-6 stimulated, 5 h; series mostly up to 17.2 µM. The essentials:
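Normalization used AC90 stimulation (300 pM IL-6) and AC90 inhibition (125 nM pan-JAK inhibitor at 40 pM IL-6). The underlying signal is SIE-driven beta-lactamase in ME-180 cells after 5 h IL-6 exposure with compound.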

Test [5] has as its target Glucocorticoid receptor (Homo sapiens) (UniProt P04150). Put plainly: GR-GFP Redistribution (AID 450;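 active = compounds whose dose series gives a full or clear partial fitted curve of increased nuclear translocation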; note: potency is the fitted concentration of half-maximal effect). Conditions: U2OS GR-GFP nuclear translocation, laser cytometry, 2 h.
Test [6] has the same target. Put plainly: GR-EFC Redistribution (AID 451; calls by dose curve; note: potency is the fitted concentration of half-maximal effect). Conditions: CHO-K1 GR-EFC translocation, beta-gal luminescence, 2 h. The essentials:
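CHO-K1 cells expressing nuclear EA and GR-ED fragments of b-gal; compounds titrated up to 46 uM final, 2 h at 37 C. GR nuclear translocation read as complemented b-gal luminescence after 1 h RT detection.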

In test [7] the target is Mitogen-activated protein kinase 10 (Mus musculus) (UniProt Q61831). Description: JNK3 AlphaScreen Assay (AID 530).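 Note: kinase came from lysate of stimulated human HepG2 cells; signal reports phosphorylation of biotinylated GST-cJun 1-79 at Ser73 with 10 µM ATP; % is set by controls: 0 for no effect and ±100 for the full control effect.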 Conditions: JNK3 lysate, c-Jun phosphorylation; series mostly up to 57.1 µM. The essentials:
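Activity was read by AlphaScreen after JNK3-containing HepG2 lysate (cytokine pre-activated) phosphorylated biotinylated GST-cJun with 10 uM ATP at room temperature. Phospho-Ser73 cJun antibody with Protein-A acceptor beads provided detection.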
For orientation: Alpha assays give light when donor and acceptor beads are brought close together.

Test [8] can be described thus: Cell Viability - BJ (AID 421; calls by dose curve;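 note: potency is the fitted concentration of half-maximal effect; cells exposed to compound for 40 hours at 37 °C before readout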). Conditions: BJ fibroblast viability, qHTS. The gist of the method:
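Normal human BJ foreskin fibroblasts, 1500/well in complete medium, treated 40 hr at 37 °C. Cellular ATP by CellTiter-Glo luminescence; normalized to DMSO and 100 uM tamoxifen, AC50 from Hill fit.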
On the technique in general: In qHTS, concentration-response curves come from the screen itself.

Test [9] can be described thus: Cell Viability - Jurkat (AID 426;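 active = dose-dependent loss of cell ATP signal giving a full or clear fitted curve, ranked by lower potency value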; note: potency is the fitted concentration of half-maximal effect). Conditions: qHTS. The gist of the method: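 Cells of the human T-cell leukemia line Jurkat (E6-1) are seeded at 5000 per well, treated with compound across a concentration range for 40 hours at 37 °C, then lysed with CellTiter-Glo; luminescence reports ATP.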
Test [10] can be described thus: Cell Viability - Hek293 (AID 427;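 active = compounds whose dose-response curve shows a full or clear partial loss of cell viability, called from curve shape rather than a numeric limit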;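 note: potency is the fitted concentration of half-maximal effect; cells exposed to compound for 40 hours at 37 °C before reading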). Conditions: qHTS. The gist of the method: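 HEK293 cells in complete medium were exposed to compound for 40 hr at 37 °C, then cellular ATP was read by CellTiter-Glo luminescence. Data were normalized to DMSO (basal) and 100 uM tamoxifen (100% inhibition), and AC50 came from Hill fits.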
The nature of test [11]: Cell Viability - HepG2 (AID 433; calls by dose curve;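 note: potency is the fitted concentration of half-maximal effect; potency for ATP loss meaning cytotoxicity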). Conditions: qHTS. The essentials:
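In this qHTS format, a 40 h, 37 °C compound incubation of HepG2 cells in complete medium precedes a 20 min CellTiter-Glo step at room temperature. Tamoxifen and doxorubicin serve as positive controls; Hill-equation fits yield AC50.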

Test [12] can be described thus: Cell Viability - MRC5 (AID 434; calls by dose curve;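 note: potency is the fitted concentration of half-maximal effect; potency reflects cytotoxicity seen as loss of intracellular ATP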). Conditions: MRC5 lung fibroblast viability, qHTS. The gist of the method: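 ATP luminescence read-out (CellTiter-Glo, 20 min RT) after 40 hr, 37 °C compound exposure of 1500 MRC5 cells/well. Data normalized to DMSO (basal) and 100 uM tamoxifen (100% inhibition); AC50 from standard Hill equation.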
The nature of test [13]: Cell Viability - SK-N-SH (AID 435; calls by dose curve;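 note: potency is the fitted concentration of half-maximal effect; compound exposure lasted 40 h at 37 °C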). Conditions: SK-N-SH neuroblastoma cell viability qHTS. The gist of the method: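 Human neuroblastoma line, 40 h exposure at 37 °C, ATP quantified via luciferase luminescence; DMSO and 100 uM tamoxifen define 0 and 100% inhibition for AC50 fitting.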
Test [14] is described as follows: Cell Viability - N2a (AID 540; active = well fitted curve in the direction sought with a large enough effect; an effect the other way counts as inactive or inconclusive;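 note: plate controls were DMSO alone for no effect and tamoxifen control for full effect; nearly all actives have a fitted effect of over 45% in size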). Conditions: N2a mouse neuroblastoma cell viability; series mostly up to 92.2 µM. The gist of the method:
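Cytotoxicity was scored as loss of cellular ATP in N2a cells, a mouse neuroblastoma line. Compounds are applied in a qHTS concentration series for 40 hr at 37 °C.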

Test [15] in a line: Cell Viability - NIH 3T3 (AID 541; active = well fitted curve in the direction sought with a large enough effect; an effect the other way counts as inactive or inconclusive;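 note: plate controls were DMSO alone for no effect and tamoxifen positive control for full effect; nearly all actives have a fitted effect of over 25% in size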). Conditions: NIH 3T3 cell viability, qHTS; series mostly up to 92.2 µM. The essentials: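 Cells seeded at 1000/well, rested 5 hr at 37 °C, then dosed and incubated 40 hr at 37 °C. CellTiter-Glo added, 20 min room temperature, luminescence read. AC50 by Hill fit.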
Test [16] can be described thus: Cell Viability - HUV-EC-C (AID 542; active = well fitted curve in the direction sought with a large enough effect; an effect the other way counts as inactive or inconclusive; note: % is set by controls: 0 for no effect and ±100 for the full control effect; nearly all actives have a fitted effect of over 35% in size). Conditions: HUV-EC-C endothelial cell viability, qHTS; series mostly up to 92.2 µM. The gist of the method:
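Cells were seeded at 1000 per well and incubated 5 hr at 37 °C before compound addition. After 40 hr at 37 °C, CellTiter-Glo reagent was added for 20 min and luminescence read. AC50 values came from Hill-equation modelling.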

Test [17] in a line: Cell Viability - H-4-II-E (AID 543; active = well fitted curve in the direction sought with a large enough effect; an effect the other way counts as inactive or inconclusive; note: % is set by controls: 0 for no effect and ±100 for the full control effect; nearly all actives have a fitted effect of over 35% in size). Conditions: H-4-II-E rat hepatoma viability; series mostly up to 92.2 µM. The gist of the method:
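Cells seeded at 1500 per well and rested 5 hr; compounds added; 40 hr incubation at 37 °C; CellTiter-Glo added, 20 min at room temperature; luminescence read. Hill-equation fits gave AC50.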

Test [18] can be described thus: Cell Viability - SH-SY5Y (AID 544; active = well fitted curve in the direction sought with a large enough effect; an effect the other way counts as inactive or inconclusive;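 note: 0% = DMSO alone and -100% = 100 µM tamoxifen; nearly all actives have a fitted effect of over 55% in size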). Conditions: SH-SY5Y neuroblastoma cell viability; series mostly up to 92.2 µM. The essentials: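 Cells were plated at 1500 per well and allowed 5 hr at 37 °C. Compounds were added across a concentration range and incubated 40 hr at 37 °C. CellTiter-Glo was added for 20 min at room temperature before luminescence reading.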
A short description of test [19]: Cell Viability - Renal Proximal Tubule (AID 545; active = well fitted curve in the direction sought with a large enough effect; an effect the other way counts as inactive or inconclusive;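 note: 0% = DMSO only and -100% = 100 µM tamoxifen; nearly all actives have a fitted effect of over 40% in size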). Conditions: renal proximal tubule cells viability, primary cells of rat origin; series mostly up to 91.7 µM. The essentials: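 In this qHTS format, normal rat kidney-derived proximal tubule cells in complete culture medium receive compound titrations, then sit 40 hours at 37 °C before luciferase-based ATP quantitation; potency is reported as AC50 from concentration-response curves.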

Glucocorticoid receptor (Homo sapiens), sequence (P04150 whole entry, looked up): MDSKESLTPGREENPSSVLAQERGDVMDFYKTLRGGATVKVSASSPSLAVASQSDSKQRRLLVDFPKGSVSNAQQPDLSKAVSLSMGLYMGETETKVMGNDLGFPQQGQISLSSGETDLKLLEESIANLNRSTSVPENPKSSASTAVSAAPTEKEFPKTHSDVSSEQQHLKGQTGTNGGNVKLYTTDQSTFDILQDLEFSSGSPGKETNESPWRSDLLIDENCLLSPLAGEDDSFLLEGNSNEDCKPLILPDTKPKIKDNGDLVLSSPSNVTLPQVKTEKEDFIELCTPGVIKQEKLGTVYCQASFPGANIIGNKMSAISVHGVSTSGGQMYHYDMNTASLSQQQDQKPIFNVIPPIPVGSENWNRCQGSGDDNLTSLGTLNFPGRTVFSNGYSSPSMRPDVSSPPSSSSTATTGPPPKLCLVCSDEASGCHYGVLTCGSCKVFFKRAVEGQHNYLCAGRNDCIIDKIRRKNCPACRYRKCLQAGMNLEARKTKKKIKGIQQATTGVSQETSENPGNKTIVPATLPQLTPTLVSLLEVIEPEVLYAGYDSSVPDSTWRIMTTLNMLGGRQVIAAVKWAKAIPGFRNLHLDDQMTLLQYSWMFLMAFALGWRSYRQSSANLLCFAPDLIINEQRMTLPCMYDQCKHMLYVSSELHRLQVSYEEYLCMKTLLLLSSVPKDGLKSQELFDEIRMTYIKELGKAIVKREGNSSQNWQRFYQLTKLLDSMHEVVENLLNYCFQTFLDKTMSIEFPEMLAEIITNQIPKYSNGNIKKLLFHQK
Cytochrome P450 1A2 (Homo sapiens), sequence (P05177 whole entry, looked up): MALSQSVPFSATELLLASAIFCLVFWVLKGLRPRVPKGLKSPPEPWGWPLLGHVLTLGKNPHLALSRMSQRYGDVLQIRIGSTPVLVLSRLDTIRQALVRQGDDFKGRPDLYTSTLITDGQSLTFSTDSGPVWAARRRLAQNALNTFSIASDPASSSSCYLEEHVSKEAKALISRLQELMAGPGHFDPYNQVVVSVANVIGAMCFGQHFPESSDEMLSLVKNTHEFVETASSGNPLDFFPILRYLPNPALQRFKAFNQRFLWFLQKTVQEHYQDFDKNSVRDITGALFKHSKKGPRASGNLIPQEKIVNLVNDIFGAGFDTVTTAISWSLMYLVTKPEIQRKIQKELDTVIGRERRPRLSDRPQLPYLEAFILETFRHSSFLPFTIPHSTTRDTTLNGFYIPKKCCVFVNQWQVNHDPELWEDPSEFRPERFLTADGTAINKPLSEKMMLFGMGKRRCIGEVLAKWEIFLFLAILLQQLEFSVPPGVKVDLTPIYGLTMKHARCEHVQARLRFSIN

For `NNCCc1ccccc1`, the activity change, negative = inhibition in test [1] (at 17.2 µM (top of the series)) was -1.06%; in test [1] (at 38 µM (top of the series)) it was 26%; in test [3] (at 17.2 µM (top of the series)), -10.8%; in test [3] (at 38 µM (top of the series)) it was -17.1%. Besides, the Potency in test [2] was 3.16 µM (active) and 1 µM (active); in test [5] it was > 46 µM and > 20.6 µM; in [6] it was > 46 µM and > 20.6 µM. For the same compound, the result in test [4] and in [7] was inactive.
As for `NC(=O)c1cnccn1`, the activity change, negative = inhibition in [1] (at 38 µM (top of the series)) is 5.47%; in [3] (at 38 µM (top of the series)), 2.31%. For the same compound, the Potency entry in test [2], in test [15] and in test [17] was “inactive” throughout. The Potency in test [8], in [9], in test [10], in test [11], in test [12] and in test [13] was over 92 µM throughout. Further, the Potency in test [5] and in test [6] was over 46 µM each time. Also, the result in test [4], in test [7], in test [14], in test [16], in test [18] and in test [19] was inactive.
For `CNC[C@H](O)c1cccc(O)c1`, the activity change, negative = inhibition was -10.2% in test [1] (at 17.2 µM (top of the series)), -17.9% in test [1] (at 38 µM (top of the series)), -25.3% in test [3] (at 17.2 µM (top of the series)) and -0.528% in test [3] (at 38 µM (top of the series)). Besides, the compound was classed as inactive in test [4] and in test [7].
As for `Clc1cccc(Cl)c1NC1=NCCN1`, the activity change, negative = inhibition in [1] (at 17.2 µM (top of the series)) is -0.203%; in test [1] (at 38 µM (top of the series)), 4.79%; in test [3] (at 17.2 µM (top of the series)), -11.5%; in test [3] (at 38 µM (top of the series)), -5.97%. Moreover, the Potency entry in test [2] is “inactive”. In addition, the result in test [4] and in [7] was inactive. Further, the Potency in test [5] is > 46 µM and > 20.6 µM; in [6], > 46 µM and > 20.6 µM.
For `Cc1[nH]c(=O)c(C#N)cc1-c1ccncc1`, the activity change, negative = inhibition is 8.13% in [1] (at 17.2 µM (top of the series)), -0.284% in [1] (at 38 µM (top of the series)), -20.1% in test [3] (at 17.2 µM (top of the series)) and -0.614% in test [3] (at 38 µM (top of the series)). Besides, the outcome in [4] and in [7] was inactive.
On to `Nc1nc2ccc(OC(F)(F)F)cc2s1`, for which the activity change, negative = inhibition in [1] (at 17.2 µM (top of the series)) is 7.09% and 1.61%; in test [1] (at 38 µM (top of the series)) it was -15%; in test [3] (at 17.2 µM (top of the series)), 0.982% and -0.48%; in test [3] (at 38 µM (top of the series)) it was 13.4%. The outcome in [4] and in test [7] was inactive. The Potency in test [5] is > 46 µM and > 20.6 µM; in [6] it was > 46 µM and > 20.6 µM.
